The values below come from PubChem BioAssay.

In the experiment the target is NADPH oxidase 5 (Homo sapiens) (UniProt Q96PH1). The experiment in a line: compounds shifting NOX5 Amplex Red fluorescence – cell-based, HEK293-NOX5, NOX inhibitor project, primary screen (AID 1161). The following applies: HEK293-NOX5, ionomycin, 45 min, higher = more signal.
NADPH oxidase 5 (Homo sapiens), sequence (Q96PH1 whole entry, looked up): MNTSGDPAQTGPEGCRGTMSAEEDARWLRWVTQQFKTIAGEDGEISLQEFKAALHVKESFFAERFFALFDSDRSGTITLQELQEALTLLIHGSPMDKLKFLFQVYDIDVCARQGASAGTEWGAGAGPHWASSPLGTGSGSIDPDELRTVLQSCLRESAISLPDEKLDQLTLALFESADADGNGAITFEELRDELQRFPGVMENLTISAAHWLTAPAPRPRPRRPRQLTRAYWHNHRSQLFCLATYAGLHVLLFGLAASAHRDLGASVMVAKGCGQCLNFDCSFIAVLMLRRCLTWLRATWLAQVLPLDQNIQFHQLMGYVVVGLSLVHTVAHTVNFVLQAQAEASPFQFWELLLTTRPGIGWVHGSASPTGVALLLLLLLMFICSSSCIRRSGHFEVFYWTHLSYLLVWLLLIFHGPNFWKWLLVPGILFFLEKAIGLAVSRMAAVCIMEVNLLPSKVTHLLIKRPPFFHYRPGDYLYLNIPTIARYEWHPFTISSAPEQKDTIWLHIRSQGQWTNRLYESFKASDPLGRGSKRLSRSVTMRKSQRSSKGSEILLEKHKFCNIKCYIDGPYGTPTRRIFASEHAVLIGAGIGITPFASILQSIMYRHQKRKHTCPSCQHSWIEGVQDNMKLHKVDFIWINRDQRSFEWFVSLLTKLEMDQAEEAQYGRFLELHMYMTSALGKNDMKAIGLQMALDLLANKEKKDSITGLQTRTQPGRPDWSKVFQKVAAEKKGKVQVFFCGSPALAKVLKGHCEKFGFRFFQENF
With `O=C1[C@H]2[C@H]3[C@H](O)[C@H](O)CC(=NOC[C@@H](O)COCc4ccco4)[C@@H]3CC[C@H]2C(=O)N1c1cccc(Oc2ccccc2)c1`, the z-score was 0.425.
As for `COC(=O)[C@@H]1CC[C@H](C)[C@@H](c2ccc(Br)cc2)N1C[C@@H](O)CN=[N+]=[N-]`, the z-score is 0.126.
`CCOC(=O)[C@H](Cc1ccccc1)NC(=O)CCC1CC(OC(=O)NCc2cccc3ccccc23)CC2(CCCC(COC(=O)NCC3CCCCC3)O2)O1` (some centres undefined): the z-score turned out to be 0.517.
Regarding `C#CCCCON=C1[C@H]2CCn3c(=O)n([C@@H](CC)c4ccccc4)c(=O)n3[C@H]2[C@H](O)[C@@H]2O[C@H]12`, the z-score came to 1.12.
Regarding `C[C@@H]1C=CCC(=O)OC[C@H](C)C(=O)N[C@@H](Cc2ccccc2)C(=O)OC1`, the z-score is -0.396.
As for `Cc1ccc2[nH]c3nc(CCCn4ccnc4-c4ccccc4)nnc3c2c1`, the figure is -1.14; as for `CC(CCN1CCc2nc(-c3ccccc3)c(-c3ccccc3)cc2C1)=NO[C@@H](C)c1cc(-c2c(C)cc(C)cc2C)no1`, -0.296; as for `O=C1[C@H]2CCn3c(=O)n(Cc4cc5c(cc4Cl)OCO5)c(=O)n3[C@H]2[C@H](O)[C@@H]2O[C@H]12`, 0.336.
Regarding `CCCNC(=O)OC[C@H]1O[C@H](CCON=C[C@@H](NS(=O)(=O)c2ccc(C)cc2)[C@H](C)C=CCC(=O)OC)C=C[C@@H]1Oc1ccc(OC)cc1`, the z-score was -0.746.
Regarding `CCN1C(=O)[C@H]2[C@H]3[C@H](O)[C@H](O)CC(=NOCC[C@@H]4C=C[C@H](OC(C)=O)[C@@H](COC(C)=O)O4)[C@@H]3CC[C@H]2C1=O`, the z-score worked out at 0.859.
In the case of `COc1ccc(O[C@H]2C=C[C@@H](c3ccccc3)O[C@@H]2COC(=O)CCC(C)=NOC[C@@H](O)COCc2ccco2)cc1`, the z-score was -4.55.
As for `CC(C)[C@@H](OCc1ccccc1)[C@H](C)C=NOC[C@@H](O)[C@H]1O[C@@H]2OC(C)(C)O[C@@H]2[C@H]1O`, the figure is 0.165; as for `O=C1C2=CC[C@H]3C(=O)N(Cc4ccccc4)C(=O)[C@H]3[C@H]2[C@H](O)[C@@H]2O[C@H]12`, 0.44; as for `COC(=O)[C@H](C)NC(=O)CCC1CC(OC(=O)NCc2ccc3c(c2)OCO3)CC2(CCCC(COC(=O)NCc3ccccc3)O2)O1` (some centres undefined), 0.654.
On to `CC(C)CON=C1C[C@@H](O)[C@@H](O)[C@@H]2[C@@H]3C(=O)N(Cc4ccccc4)C(=O)[C@@H]3CC[C@H]12`, for which the z-score was 0.588.
Take `O=C1[C@H]2[C@H]3[C@H](O)[C@H](O)CC(=NO[C@@H]4O[C@H](CO)[C@@H](O)[C@H](O)[C@H]4O)[C@H]3CC[C@H]2C(=O)N1c1ccc(F)cc1F`: the z-score was 0.667.
`CC(=O)OC[C@H]1O[C@@H](ON=C2[C@H]3CCn4c(=O)n(-c5ccccc5)c(=O)n4[C@H]3[C@H](O)[C@@H]3O[C@H]23)[C@H](OC(C)=O)[C@@H](OC(C)=O)[C@@H]1OC(C)=O`: the z-score came out at 0.187.
As for `C#CCCCON=C1C[C@@H](O)[C@@H](O)[C@@H]2[C@@H]3C(=O)N([C@@H](C)c4ccccc4)C(=O)[C@@H]3CC[C@@H]12`, the figure is -0.132; as for `O=C1[C@H]2[C@H]3[C@H](O)[C@H](O)CC(=NOC[C@@H](O)COCc4ccco4)[C@@H]3CC[C@H]2C(=O)N1C1CCCCC1`, 0.475.
As for `C[C@]12CCC3c4ccc(OCC5CO5)cc4CCC3C1CC[C@@H]2O` (some centres undefined), the figure is -1.74.
For `CCOC(=O)CCN1C(=O)[C@H]2[C@H]3[C@H](O)[C@H](O)CC(=NO[C@@H]4O[C@H](CO)[C@@H](O)[C@H](O)[C@H]4O)[C@H]3CC[C@H]2C1=O`, the z-score was -0.9.
Regarding `C=CCOCC1CN2[C@@H](CC[C@@H](C)[C@@H]2c2ccc(Br)cc2)C(=O)O1` (some centres undefined), the z-score is -2.74.
Turning to `CO[C@H]1COC(=O)[C@H](C)COC(=O)[C@@H](OCc2ccccc2)C=C[C@@H]1C`, the z-score was 0.214.
As to `CC(C)=NOC(C)CN1CCCc2nc(C)c(C)cc21` (centres undefined), the z-score is -0.281.
